In the library only some 2.9% were active in any assay of this set; here they are far more common.
PLC-beta3 inh – inhibitors of human phospholipase C beta3; Q01970; Purified PLC-beta3, fluorogenic substrate, fluorescence; inhibition, % at 12.2 µM; 370,000 compounds, 0.18% hits; AID 720704;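 also: 0% = median of compound wells on plate and 100% = full blocker control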
PLC-gamma1 inh – blocks human PLC-gamma1 enzyme activity. P19174. purified PLC-gamma1, fluorogenic substrate, fluorescence. inhibition, % at 12.2 µM. 370,000 compounds, 0.84% hits. AID 720700; in the data active = inhibition above about 9.5%
ADAM10 inh – inhibits human ADAM10 | 370,000 compounds, 0.62% hits | O14672 | inhibition, % at 7 µM | recombinant ADAM10, EDANS/DABCYL FRET peptide cleavage, 3 h;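 active = inhibition above a per-campaign cutoff equal to the mean of compounds falling between control-based bounds plus 3 SD, cut at about 20% in these data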;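 also: 0% = DMSO wells while the 100% control is not disclosed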
ADAM17 inh – inhibitors of human ADAM17 | P78536 | recombinant ADAM17, EDANS/DABCYL FRET peptide cleavage | inhibition, % at 6.95 µM | 370,000 compounds, 0.83% hits | AID 720648;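 active = inhibition above the mean of compounds lying between control limits plus 3 SD, set per campaign, cut at about 8.5% in these data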;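 also: 0% = DMSO-only wells as the low control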
Target sequence (P78536 215-824 limits assumed): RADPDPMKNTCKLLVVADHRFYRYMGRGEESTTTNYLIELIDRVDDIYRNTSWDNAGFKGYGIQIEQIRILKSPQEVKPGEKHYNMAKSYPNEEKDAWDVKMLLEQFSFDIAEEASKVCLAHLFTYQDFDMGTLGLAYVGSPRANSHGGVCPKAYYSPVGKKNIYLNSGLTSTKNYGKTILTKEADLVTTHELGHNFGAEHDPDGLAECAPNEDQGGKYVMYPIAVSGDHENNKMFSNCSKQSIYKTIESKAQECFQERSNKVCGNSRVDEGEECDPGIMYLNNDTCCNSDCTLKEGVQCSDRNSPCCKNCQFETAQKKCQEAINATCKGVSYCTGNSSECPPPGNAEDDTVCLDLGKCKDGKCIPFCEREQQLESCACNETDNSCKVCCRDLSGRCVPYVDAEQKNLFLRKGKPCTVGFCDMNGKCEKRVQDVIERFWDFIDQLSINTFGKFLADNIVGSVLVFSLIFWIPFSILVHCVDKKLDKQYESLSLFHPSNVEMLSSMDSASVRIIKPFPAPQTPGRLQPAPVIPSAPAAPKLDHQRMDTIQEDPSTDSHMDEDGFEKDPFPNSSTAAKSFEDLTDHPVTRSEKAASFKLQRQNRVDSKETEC
proKLK7 act – activators of human kallikrein-7 zymogen. P49862. purified proKLK7, EDANS-DABCYL substrate fluorescence; 100% is mature enzyme control, 0% vehicle. activation, % at 7 µM. 370,000 compounds, 0.9% hits;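 active = activation above the mean of all tested compounds plus 3 SD, computed per campaign excluding outliers beyond control limits, cut at about 13% in these data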
PLCgamma1 ctr – counter-screen for PLC-beta3 inhibitors: inhibitors of human PLC-gamma1; shares compounds with PLC-gamma1 inh; purified PLC-gamma1, fluorogenic substrate, fluorescence; inhibition, % at 12.3 µM; 3,300 compounds, 3.1% hits; AID 743258; in the data active = inhibition above about 9.5%
PLCbeta3 conf – confirmation of human PLC-beta3 inhibitors; inhibition, % at 12.3 µM; shares compounds with PLC-gamma1 inh; purified PLC-beta3, fluorogenic substrate fluorescence; AID 743261; 3,300 compounds, 1% hits
* hit, by the source's call; · = not tested or not shown. Rule as the data show it, unless noted: active = inhibition above about 11%; inactive = the rest.

SMILES	PLC-beta3 inh	PLC-gamma1 inh	ADAM10 inh	ADAM17 inh	proKLK7 act	PLCgamma1 ctr	PLCbeta3 conf
CCCC(=O)N1CCC1(C)C(=O)Nc1ccc(C)c(C)c1 (stereo not given)	2	3	3	-2	0	·	·
Cc1[nH]c2ccccc2c1CCCO	-149	-120	-30	-16	2	·	·
O=C(O)C1C2C=CC(C2)C1C(=O)NC(c1ccccc1)c1ccccc1 (stereo not given)	4	-1	4	-4	0	·	·
CCNS(=O)(=O)c1ccc(CCC(=O)Nc2ccccc2)cc1	3	3	1	-2	0	·	·
CCn1cc(CN2CCC(n3nccc3NC(=O)CCOc3ccccc3)CC2)cn1	-2	13*	6	-6	0	-5	-1
CN1CCN(c2ccccc2NC(=O)c2cc3c(s2)-c2ccccc2OC3)CC1	-16	-7	-11	-6	0	·	·
COc1ccc(-c2nnc(SCC(=O)NCc3cccs3)n2CC(C)C)cc1	9	10*	12	3	0	-3	1
COCOc1cccc(CN2CCC2(C)C(=O)Nc2ccc(C)cc2)c1 (stereo not given)	0	13*	11	8	0	-7	-5
Cc1cccc(NC(=O)[C@@H]2CC(=O)O[C@@H]2c2ccccc2)c1C	0	-3	-12	-3	-1	·	·
O=C(CCNC(=O)c1ccccc1Cl)Nc1ccc2c(c1)OCO2	10	11*	14	5	0	-2	-1
CCCn1c(NC(=O)c2ccccc2)nc(Cc2ccccc2)c1-c1ccc(OC)cc1	-15	-13	1	1	-1	·	·
CC1Cc2ccccc2N1C(=O)CSc1nc(-c2ccco2)cc(C(F)(F)F)n1 (stereo not given)	1	13*	8	3	0	-2	0
O=C(Nc1ccc2c(c1)OCCO2)c1cc(-n2cnnc2)ccc1Cl	6	11*	6	0	0	-8	-5
CCOC(=O)C1(Cc2cccc(Cl)c2)CCCN(C(=O)c2cc(C)n(C)n2)C1 (stereo not given)	-3	10*	6	3	0	-2	1
CCOC(=O)[C@]12CCC=C1N(CCC1=CCCCC1)C(=O)[C@H](CC(=O)NCCCCc1ccccc1)C2	-1	0	2	1	0	·	·
COCCN1C(=O)c2oc3cc(C)c(C)cc3c(=O)c2C1c1cccc(O)c1 (stereo not given)	-1	15*	-11	-4	0	-8	-2
COC(=O)[C@]12C[C@H](CC(=O)N3CCCC3)C(=O)N(Cc3cccc4ccccc34)C1=C[C@H](COCc1ccccc1)O[C@@H]2C	3	9.5*	9	7	0	4	7
O=C(NCCc1c[nH]c2ccccc12)OCc1cn(Cc2cccc(F)c2)nn1	-1	-1	-2	2	0	·	·
Clc1cccc(CNC2CCC23CCCCC3)c1 (stereo not given)	1	1	5	-2	·	·	·
CCc1cc2c(=O)c(-c3nc4ccccc4n3C)c(COCC(=O)O)oc2cc1OC(=O)C(C)(C)C	-10	-7	-7	-2	0	·	·
O=C(CSc1ccc2nnc(CCNC(=O)c3ccc(F)cc3)n2n1)NCc1ccco1	-5	14*	2	-4	0	-3	-1
O=C(NCc1ccccn1)c1ccc(Cl)c(S(=O)(=O)N2CCCCCC2)c1	-9	9.9*	-7	6	1	-10	-7
COc1ccccc1CCn1cnc(-c2ccccc2F)c1CC(C)C	5	11*	10	6	0	-7	-5
CCOC(=O)[C@]12CCCCC/C=C\1N(Cc1ccc(OC)cc1)C(=O)[C@H]2CC(=O)N1CCCC1	0	3	-2	-1	1	·	·
COc1ccc(CCN(Cc2ccccn2)C(=S)Nc2ccccc2F)cc1OC	-7	1	-4	-3	-1	·	·
